Results on twelve molecules are retold here after PubChem BioAssay (NCI).

What all share (assay): NCI-60 one-dose screen, 48 h (100 = growth as untreated, 0 = no growth, -100 = all killed)
Common to all, as to settings: 10 µM unless noted

In experiment [1] the test system is NCI-H23 lung.
For experiment [2], the system named is NCI-H226 lung.
The test system of experiment [3] is NCI-H322M lung.
In experiment [4] the test system is HOP-62 NSCLC.
For experiment [5], the system named is NCI-H460 lung.
Experiment [6] deals with HOP-92 NSCLC.
In experiment [7] the test system is NCI-H522 lung.
Experiment [8] relates to A549/ATCC NSCLC.
Experiment [9] deals with 786-0 renal.
The subject of experiment [10] is COLO 205 colon.

About 83,000 compounds went through this panel and 20% of them were active in at least one assay; those are over-represented in the sample as a whole.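 Treatment: one concentration, 48 hours, 96-well format. Scoring: percent growth, with anything below 10 considered active.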 Values without a mark were called inactive. Active and inactive are the calls of the source.

Regarding `CC[C@@H]1[C@@H](C)O[C@@](O)([C@@H](C)[C@H](O)[C@H](C)[C@H]2OC(=O)/C=C/C=C/[C@H](C)[C@@H]([C@@H](C)[C@@H](O)[C@H](C)[C@@]3(O)C[C@@H](O[C@H]4C[C@@H](O)[C@H](O)C(C)O4)[C@H](CC)[C@@H](C)O3)OC(=O)/C=C/C=C/[C@@H]2C)C[C@H]1O[C@@H]1C[C@@H](O)[C@H](O)C(C)O1` (stereo not given in full), the growth is -73.9% (active) in experiment [1]; -57.5% (active) in experiment [2]; -96.6% (active) in experiment [3]; -80.6% (active) in experiment [4]; -72.6% (active) in [5]; -89.9% (active) in experiment [6]. The growth is -81.8% (active) in experiment [7], -89.7% (active) in [8], -86.1% (active) in experiment [9] and -78.4% (active) in experiment [10].

Turning to `NC(=O)c1c(Br)n(C2OC(CO)C(O)C2O)c2ncnc(N)c12` (stereo not given), the growth is 9.8% (active) in experiment [1]; 54.1% in experiment [2]; 21.7% in experiment [3]; 12% in [4]; 11.8% in experiment [5]; 3.71% (active) in [6]. In addition, the growth was -18.7% (active) in experiment [7], 12.9% in experiment [8], 25.9% in experiment [9] and -12.9% (active) in [10].

As for `CC(=O)O[C@H]1C(=O)[C@@]2(C)[C@H]([C@H](OC(=O)c3ccccc3)[C@]3(O)C[C@H](OC(=O)[C@H](OC(=O)OC[C@H]4COC(C)(C)O4)[C@@H](NC(=O)c4ccccc4)c4ccccc4)C(C)=C1C3(C)C)[C@]1(OC(C)=O)CO[C@@H]1C[C@@H]2O`, the growth in [1] was 21.6%; in experiment [2] it was 55.5%; in experiment [3] it was 14.9%; in [4], 21.7%; in [5] it was 4.16% (active); in experiment [6], 53.4%. For the same molecule, the growth in experiment [7] is 5.12% (active); in experiment [8], 12.5%; in experiment [9], 20.2%; in experiment [10], -15.1% (active).

With `C[C@@H]1O[C@@H](O[C@H]2C[C@@H](O)[C@]3(CO)C4C(CC[C@]3(O)C2)[C@@]2(O)CC[C@H](C3=CC(=O)OC3)[C@@]2(C)C[C@H]4O)[C@H](O)[C@H](O)[C@H]1O` (stereo not given in full), the growth was -67.1% (active) in experiment [1]; -72.3% (active) in [2]; -64.5% (active) in experiment [3]; -99.5% (active) in experiment [4]; -75.9% (active) in experiment [5]; -0.733% (active) in [6]. Moreover, the growth in [7] was -54.4% (active); in experiment [8] it was -91.4% (active); in experiment [9], -95.3% (active); in experiment [10], -84.2% (active).

Regarding `ClCCN(CCCl)c1ccc(OCc2ccccc2)cc1`, the growth in experiment [1] was 58.7%; in [2], 84.6%; in [3] it was 102%; in experiment [4] it was 54.8%; in [5] it was 20.3%; in [6] it was 57.3%. The growth in experiment [7] is 75.1%; in experiment [8], 45.7%; in experiment [9], 19%; in experiment [10], 75.9%.

Take `COc1ccc(/C(C)=C(\c2ccc(OCCN3CCOCC3)cc2)c2ccc(OC(=O)Cc3ccccc3)cc2)cc1`: the growth in experiment [1] was 95.1%; in experiment [2], 110%; in [3] it was 111%; in experiment [4] it was 108%; in experiment [5], 110%; in experiment [6] it was 105%. Further, the growth is 94.9% in experiment [7], 94.3% in experiment [8], 104% in experiment [9] and 109% in experiment [10].

With `NC1CC2CCCCC2CC1(O)c1ccccc1` (stereo not given), the growth in [1] is 94.7%; in experiment [2], 92.2%; in experiment [3], 103%; in experiment [4], 106%; in [5] it was 103%; in experiment [6], 88.6%. The growth in experiment [7] is 97.8%; in experiment [8], 99.3%; in experiment [9], 99.6%; in experiment [10] it was 106%.

For `Cc1ccc(C(Cc2ccccc2)NCCO)cc1` (stereo not given), the growth in [1] was 101%; in [2] it was 97.2%; in [3], 96.4%; in [4] it was 80.3%; in [5], 105%; in experiment [6] it was 74.8%. Further, the growth in experiment [7] was 52.3%; in [8], 69.2%; in [9] it was 80.8%; in experiment [10], 82.1%.

In the case of `C#Cc1ccc2c(c1)C(c1ccccc1)=NCC(=O)N2C`, the growth in [1] is 63.3%; in experiment [2], 69%; in [3], 77.7%; in [4], 49.8%; in experiment [5], 17.4%; in experiment [6], 72.2%. Besides, the growth in experiment [7] was 9.39% (active); in [8], 53.6%; in experiment [9], 59%; in [10] it was 15.8%.

With `Nc1nc([Se])c2ncn(C3OC(CO)C(O)C3O)c2n1` (stereo not given), the growth was 51% in experiment [1]; 78.5% in experiment [2]; 84.3% in experiment [3]; 12.3% in [4]; 27.4% in [5]; 43% in experiment [6]. In addition, the growth in experiment [7] was 71.6%; in [8], 102%; in experiment [9], 29.4%; in experiment [10] it was 124%.

As to `CC1=C([Te]c2ccc(O)cc2)C(=O)c2ccccc2C1=O`, the growth was -19.6% (active) in experiment [1]; -35.4% (active) in [2]; 22.3% in [3]; -25.2% (active) in [4]; -27.6% (active) in experiment [5]; -56.5% (active) in experiment [6]. Moreover, the growth was 0.775% (active) in experiment [7], 6.97% (active) in [8], -1.41% (active) in [9] and -88.5% (active) in experiment [10].

Take `ClCCN(CCCl)Cc1ccc(Nc2ccnc3cc(Cl)ccc23)cc1`: the growth was 36.6% in experiment [1]; 70.2% in experiment [2]; 79% in experiment [3]; 31.3% in experiment [4]; 2.98% (active) in [5]; -4.98% (active) in experiment [6]. For the same molecule, the growth in [7] is -34.7% (active); in [8], 39.2%; in [9] it was 8.84% (active); in experiment [10] it was 50.6%.
